# Experimental data reported in PubChem BioAssay AID435019 (Southern Research Specialized Biocontainment Screening …, 2010).
# Hit rate of the full screen: of about 2,300 compounds, about 1,200 (52%) were called active. So high a share suggests a set chosen from earlier hits. The list shows a part of the results. Measured potencies and affinities stand elsewhere. Values without a mark were called inactive. How the calls were made is not given here.
# Experiment: mammalian cell cytotoxicity, dose response, cytotoxicity control for M. tuberculosis inhibitor project (AID 435019);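 further: 0% = background wells and 100% = vehicle-treated cells; lower values mean fewer viable cells so more cytotoxicity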
# Settings: cytotoxicity counter-screen; series mostly up to 40 µM; viability: at the top concentration
row,Compound,viability
1,CCOC(=O)COc1ccc2c(c1)C(=O)CC(C)(c1cccnc1)O2 (centres undefined),102%
2,Nc1ccc2oc(-c3cccs3)nc2c1,95.4%
3,CCOC(=O)c1ccc(N=C(CC)c2c(O)n(C)c(=O)n(C)c2=O)cc1,90.3%
4,C=CCc1cc(C)ccc1OCCCC(C(=O)OCC)C(=O)OCC,97.1%
5,COc1cc(C)ccc1OCCOc1c(C)cc(Cl)cc1Cl,86.2%
6,C[Se]C[C@@H](N)C(=O)O,101%
7,Cc1nc2sccn2c1-c1nc(-c2cc3ccccc3o2)cs1,86.8%
8,Cc1ccc(NC(=O)COC(=O)CCc2c[nH]c3ccccc23)cc1[N+](=O)[O-],92.4%
9,C[C@@H]1CN([C@H](C)CO)C(=O)c2cc(NC(=O)Nc3ccc(C(F)(F)F)cc3)ccc2O[C@H]1CN(C)S(=O)(=O)c1cccs1,91.9%
10,CCOC(=O)CSc1cc(=O)n(C)c2cc(Cl)ccc12,96.9%
11,O=C(CSc1nc2ccccc2[nH]1)N1c2ccccc2Sc2ccccc21,81.8%
12,O=c1cc(O)c2sc3nc(-c4cccnc4)cc(C(F)(F)F)c3c2[nH]1,92.6%
13,CC(C)c1ccc(-c2nn(-c3ccccc3)cc2C(=O)NCC2CCCO2)cc1 (centres undefined),86.4%
14,COc1ccc(-c2cn3cc([N+](=O)[O-])ccc3n2)cc1OC,96.1%
15,C=CCOc1ccc(/C=N/O)cc1Cl,84.8%
16,O=C(Nc1cccc(Cl)c1)N1CCN(C/C=C/c2ccccc2)CC1,84.9%
17,Cc1ccc(/C=C/S(=O)(=O)NCC(=O)OCC(=O)Nc2c(F)cccc2F)cc1,91.2%
18,CC1(C)c2cc(Cl)ccc2-n2c1cc(O)c(-c1ccccc1)c2=O,88.4%
19,O=c1[nH]c(CSc2cccc[n+]2[O-])nc2ccccc12,93.4%
20,O=C(OCc1ccccc1)/C(=C(\O)c1ccccc1Br)c1ccc(-c2ccccc2)cn1,89.2%
21,CCCc1cc(=O)[nH]c(SCC(=O)N2CCCC2=O)n1,95.3%
22,Cc1nc2ccc(OC(=O)c3ccccc3)cc2s1,86.3%

row,Compound,viability
1,Clc1ccc(-c2ccc(C=Nc3ccc(N4CCOCC4)cc3)o2)c(Cl)c1,95.9%
2,CC(C)OC(=O)CSc1nc2ccccc2s1,95.2%
3,O=C(CSc1nc2ccccc2nc1N1CCOCC1)N1CCN(c2ccccc2)CC1,89.7%
4,C1=C(c2c[nH]c3ccccc23)CCNC1,88.5%
5,COc1ccc(N2CN=C3SCC(=O)N3C2)cc1,99.6%
6,CCn1nnc(-c2ccc(N)cc2)n1,94.1%
7,Nc1ccc(CCc2ccc(N)cc2)cc1,93.5%
8,Cc1cc2cc(CNC(=O)NC3CCCCC3)ccc2[nH]1,89%
9,O=C(/C=C/c1ncc(C(F)(F)F)cc1Cl)OCc1ccccc1,100%
10,Cc1ccc(NC(=O)COc2ccc(-n3ccnc3)cc2)cc1Cl,98%
11,Cc1ccc(-c2nnc(NCc3nc4ccccc4[nH]3)c3ccccc23)cc1S(=O)(=O)N1CCCCC1,81.5%
12,CCNCC(=O)N1c2ccccc2CCc2ccc(NC(=O)OC(C)C)cc21,82.4%
13,COC(=O)c1c(NC(=O)C(=O)N2CCCC2)sc2c1CC(C)(C)OC2,89.7%
14,CCc1c(C)sc(NC(=S)N2CCN(CC)CC2)c1C(=O)OC,83.2%
15,Cc1ccc(N=Nc2c(C)[nH]n(C(N)=S)c2=O)cc1,83.6%
16,O=C1NCCC/C1=N\Nc1ccc(Br)cc1,94.1%
17,COC(=O)CNC(=O)CSc1nc2sc(-c3ccccc3)cc2c(=O)n1-c1ccccc1,90.4%
18,Cc1ccc(NC(=O)c2sccc2-n2cccc2)c(C)c1,93.2%
19,CCCCCCCCCCOC(=O)Cn1c(COc2ccc(Cl)cc2)[n+](C)c2ccccc21,93.5%
20,Nc1nonc1C(=O)NCCNCc1c(OCc2ccccc2F)ccc2ccccc12,94%
21,Cn1ccnc1C(O)c1cc(C(C)(C)C)c(O)c(C(C)(C)C)c1 (centres undefined),89%
22,C(=N\Nc1nc(-c2ccccc2)cs1)/c1ccncc1,88.6%

row,Compound,viability
1,Cc1cccc(NC(=O)CCSc2nnc(Cc3ccccc3)o2)c1,99.5%
2,COC(=O)c1cccc(OC(N)=O)c1,97.2%
3,c1ccc(Cn2c3ccccc3c3nnc(SCCN4CCCCC4)nc32)cc1,88.8%
4,CC(=O)c1c(C)n(C)c2ccc(OC(=O)c3ccc([N+](=O)[O-])cc3)cc12,93.6%
5,COC(=O)CSc1ncnc2c1cnn2-c1ccc(C)cc1C,97.7%
6,CCc1n[nH]c(=S)n1/N=C/c1ccc(-c2ccc(Br)cc2)o1,85.9%
7,NC(=S)N/N=C/c1ccc(-c2ccccc2)o1,95.2%
8,CCOC(=O)c1ccc(-c2c(-c3ccc4c(c3)OCO4)noc2C)cc1F,85.7%
9,Cc1onc(-c2ccccc2Cl)c1C(=O)Oc1cccc2cccnc12,84.4%
10,O=c1c(C=Nc2ccc(Oc3ccccc3)cc2)c[nH]n1-c1cccc(Cl)n1,94.6%
11,Cc1nc2scc(-c3cccs3)c2c(=O)n1-n1cccc1,94.5%
12,O=C(O)/C=C/C(=O)Nc1ccc(-c2ccccc2)cc1,102%
13,O=[N+]([O-])c1cc(C=Nc2ccc3ccccc3c2)ccc1Br,102%
14,Cc1ccc(S(=O)(=O)CNC(=S)c2ccc3ccccc3c2)cc1,87%
15,Cc1ccc(N2CCN(C(=O)c3cn(CC4CCCCC4)nn3)C(C)C2)cc1 (centres undefined),85.7%
16,O=c1c2ccccc2nc(/C=C/c2ccccc2)n1-c1ccc(O)cc1,81.8%
17,CCCC1CCC(C(=O)Nn2c(C)nc3ccccc3c2=O)CC1 (centres undefined),82.5%
18,Cc1ccc2[nH]c(C(=O)NN=C3CCCCC3)c(-c3ccccc3)c2c1,88.9%
19,CCc1cc(C(=O)Nc2ccc(C)cc2Br)cs1,92.9%
20,C/C(=N\NC(=O)COc1ccc(C)cc1Br)c1cc([N+](=O)[O-])cs1,91.1%
21,COc1ccccc1N1C(=O)NC(=O)/C(=C/c2ccc([N+](=O)[O-])s2)C1=O,92.6%
22,Cc1cccc(CSc2nc3c(c(-c4cccs4)c2C#N)CN(C)CC3)c1,95.7%

row,Compound,viability
1,CCCCCCOc1ccc(/C=C/C(=O)N2CCOCC2)cc1OC,87%
2,COc1cc(/C=N/NC(=O)COc2ccc(C)cc2)ccc1OC(=O)c1cccs1,99.4%
3,CCCOc1ccc(-c2cnc(SCC(N)=O)nc2N)cc1,94.2%
4,CC[N+](C)(CC)CCCCOc1ccc2c(c1)C(=O)c1cc(OCCCC[N+](C)(CC)CC)ccc1-2,98.3%
5,O=C(/C=C/c1ccco1)Oc1ccc(C(=S)N2CCOCC2)cc1,92.7%
6,COc1ccc(NC(=O)NC(C)C2CC3CCC2C3)cc1 (centres undefined),88.8%
7,Nc1ccc(-c2nc3nc(N)nc(N)c3nc2-c2ccc(N)cc2)cc1,86.7%
8,CN1CCN(C(=O)/C=C/c2cn(-c3ccccc3)nc2-c2ccc3c(c2)OCCO3)CC1,91.2%
9,Cc1ccc(C(=O)COC(=O)C2CC(=O)N(c3nc(-c4ccccc4)cs3)C2)cc1C (centres undefined),87.5%
10,CCCCCCCCNC(=O)CCNC(=O)c1ccc(C(C)(C)C)cc1,83.2%
11,CCCCCCCCCCCCCCCC(=O)NCCO,98.4%
12,CCc1ccc(NC(=O)c2ccc(C3SCC(=O)N3CCc3ccccc3)cc2)cc1 (centres undefined),91.9%
13,O=C1N[C@@H](Cc2ccccc2)C(=O)N2[C@H]3Nc4ccccc4[C@@]3([C@]34C[C@H]5C(=O)N[C@@H](Cc6ccccc6)C(=O)N5[C@H]3Nc3ccccc34)C[C@@H]12,86.8%
14,CCOC(=O)CSc1nc(C)c(C(=O)OCC)s1,97.8%
15,Cc1cc(C2N=C(N)Nc3nc4ccccc4n32)c(C)n1-c1ccccc1Cl (centres undefined),90.1%
16,CN1OC(COC(=O)c2ccc(Cl)cc2Cl)CC1c1ccccc1 (centres undefined),94.3%
17,CCC(C)Nc1nc2c(C)cccn2c(=O)c1C=Nc1ccc(OC)cc1 (centres undefined),91.5%
18,CC(=O)O[C@H]1C[C@@]2(C)[C@@H](C[C@@H](O)[C@H]3[C@@]4(C)CC[C@@H](O)[C@@H](C)[C@@H]4CC[C@@]32C)/C1=C(\CCC=C(C)C)C(=O)O,99.3%
19,CN(CCCC1CCCC1)C(=O)CCc1nnc(-c2ccccc2)o1,83.9%
20,O=C(Nc1ccc2nsnc2c1)NC1CCCCC1,104%
21,COC(=O)c1ccc(-c2ncc(-c3cccc4ccccc34)o2)cc1,95.6%
22,COc1cc(C)c(/C=C/C(C)=C/C=C/C(C)=C/C(=O)O)c(C)c1C,88.1%

row,Compound,viability
1,CC1(C)OC(=O)C(=NNc2ccc(Cl)cc2)C(=O)O1,94.5%
2,CCn1c(SCC(=O)OC2CCCCC2)nc2ccccc2c1=O,95.4%
3,Cc1ccc(NC(=O)c2cnc(SCC(=O)NCC3CCCO3)n(C)c2=O)cc1C (centres undefined),90.9%
4,Cn1c(CNc2nc(-c3ccccc3)cs2)nnc1SCC(=O)OC1CCCCC1,101%
5,CCOc1ccc(NC(=S)Nc2cc(-c3ccccc3)[nH]n2)cc1,86.4%
6,CCCc1ccc(NC(=O)C2CCN(c3cnccn3)CC2)cc1,95.8%
7,CCCc1ncc(CN2CCCC(C(=O)Nc3ccc(-c4cccc(OC)c4)cc3)C2)cn1 (centres undefined),81.7%
8,Cc1ccc(C)c(N2CCN(C(=O)c3ccc4nc(N5CCOCC5)sc4c3)CC2)c1,84.8%
9,Cc1cc(C)c2nc(N3CCCC(C(=O)N4CCN(c5ncccn5)CC4)C3)sc2c1 (centres undefined),82.1%
10,C[C@]12CCC(=O)C[C@@H]1CC[C@@H]1[C@@H]2CC[C@]2(C)C=CC[C@@H]12,92.2%
11,NC(=O)N1CCC2(CC1)NC(=O)N(c1ccccc1)N2,91.9%
12,Cc1cc(C)nc(-n2nc(C)cc2NC(=O)CN2CCC(C)CC2)n1,91.8%
13,O=C(c1cc2cc(F)ccc2[nH]1)N(Cc1cccnc1)CC1CCCN(C2CCCCC2)C1 (centres undefined),84.5%
14,CC1(CCc2ccccc2)NC(=S)N(c2ccc(Cl)cc2)N1 (centres undefined),89.4%
15,O=C(C[n+]1ccc(C(=O)N/N=C/c2ccc(O)cc2)cc1)c1ccccc1,103%
16,COC(=O)CSc1nnc(CNc2ccc(Cl)cc2)n1-c1ccccc1,94.6%
17,COc1ccccc1-n1cc2c([N+](=O)[O-])cc([N+](=O)[O-])cc2n1,103%
18,Nc1cc([N+](=O)[O-])cc2oc(-c3ccccc3)cc12,83.1%
19,CCCCNc1nc(N(C)c2ccccc2)nc(-n2ccnc2)n1,85.3%
20,O=C(CSc1nc2cc(Cl)ccc2o1)c1cccs1,96.2%
21,COC(=O)c1ccc(CSc2nc3cc(Cl)ccc3o2)cc1,101%
